In all, about 35,000 sequences were measured (“fluorescence intensity (a.u.)”: median about 10,000, highest 2% from about 52,000 on). What follows is part of a selection rich in the highest values, with near analogues and random picks from the rest.

The target in this assay is T1, OsWOX13 (Oryza sativa, UniProt Q5QMM3 1-267).
T1 sequence: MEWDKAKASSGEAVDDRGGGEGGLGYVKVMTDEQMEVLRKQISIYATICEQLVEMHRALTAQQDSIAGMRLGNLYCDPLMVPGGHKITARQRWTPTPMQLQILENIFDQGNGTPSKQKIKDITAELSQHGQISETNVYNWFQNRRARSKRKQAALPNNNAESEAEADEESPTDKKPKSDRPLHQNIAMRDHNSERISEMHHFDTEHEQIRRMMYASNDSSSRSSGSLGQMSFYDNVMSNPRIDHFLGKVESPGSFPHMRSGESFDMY
The assay can be described thus: protein-binding microarray (RPBM); PBS, 2% BSA, 51.3 ng/ul salmon testes DNA, 50 uM zinc acetate, 200 nM TF, 25 C, 1 h; high values mean tight binding. The settings on record: protein: recombinant; tags: N-terminal polyhistidine and DsRed monomer fusion (pET32a); label: CyDye5-dUTP incorporated in the synthesized complementary strand; 3' TTTTT single-stranded linker to array surface; dsDNA, one strand shown. The procedure, abridged: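 Binding signal here means per-feature fluorescence intensity in arbitrary units. The values were read on an Axon 4000B scanner after a custom Agilent array, double-stranded by primer extension with Cy5-dUTP, was incubated with 200 nM protein at 25 °C for 1 h in PBS with 2% BSA, salmon testes DNA and 50 µM zinc acetate, then washed. The proteins were transcription factors with an N-terminal polyhistidine tag and DsRed, expressed in E. coli BL21-CodonPlus and purified on Ni–NTA.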
Regarding “AGAGGGTGGGGACATGGGGATTGATTTCACCTGTAGGATTCGGAGTCACCTAGTGCAG”, the binding signal was 3430 fluorescence intensity (a.u.).

“TAAACATCTGATTAGCTAAAAGTGTTTAATTAGATTTCCACGGAGTCACCTAGTGCAG”: the binding signal was 21800 fluorescence intensity (a.u.).

For “TAAATATATTGTCAAATTATATTTAATGTTTTATTTGATACGGAGTCACCTAGTGCAG”, the binding signal is 3180 fluorescence intensity (a.u.).

As for “GGTGATTAGACCGGTGATCTATACCGGTCAGACCGATAGCCGGAGTCACCTAGTGCAG”, the binding signal is 47800 fluorescence intensity (a.u.).

On to “GCGGATTGGTTGCCTGACCCTCCTCCTCCTCCTCCTCCTCCGGAGTCACCTAGTGCAG”, for which the binding signal is 8490 fluorescence intensity (a.u.).

As to “TAGTGTAATTTAACACTTAATTAGCCACATTTGTTACACACGGAGTCACCTAGTGCAG”, the binding signal is 61900 fluorescence intensity (a.u.).

Turning to “TTAAAATAATTGACAAGATAGATTAATATTTGGTATATCACGGAGTCACCTAGTGCAG”, the binding signal is 26400 fluorescence intensity (a.u.).

As for “TTTTATAATTCGATGACAAATTGAGAGACCTTGGGTGTACCGGAGTCACCTAGTGCAG”, the binding signal is 13200 fluorescence intensity (a.u.).

Take “GAGTGGTAAATAATTAATTATTACATATTTGTATAAATCGCGGAGTCACCTAGTGCAG”: the binding signal is 22800 fluorescence intensity (a.u.).

Take “TTGATTAATTTGACGTCGATGCTACTAATAGTTAACCTTCCGGAGTCACCTAGTGCAG”: the binding signal was 54200 fluorescence intensity (a.u.).

Consider “TAGATAGATAGAAGATAATAGAAGATAGATAATAGAAGATCGGAGTCACCTAGTGCAG”, for which the binding signal was 10200 fluorescence intensity (a.u.).

As for “TAAAATTTGGAACTGAAATTTCTAACATTTCGGGTCCATCCGGAGTCACCTAGTGCAG”, the binding signal is 4680 fluorescence intensity (a.u.).

With “GTGATTACATTGATAATAATTGATTGAATCAGTTTGTTCTCGGAGTCACCTAGTGCAG”, the binding signal is 62600 fluorescence intensity (a.u.).

Consider “AAGAATTAATTAATGTTTAACTAGATGGCCTTATTATCTCCGGAGTCACCTAGTGCAG”, for which the binding signal was 34300 fluorescence intensity (a.u.).

Regarding “TCCTCTCTTAATTAATTATTAGCTCGTGTTAATTGTTAAACGGAGTCACCTAGTGCAG”, the binding signal is 32800 fluorescence intensity (a.u.).

For the sequence “GTTTATTTGGGCCTGATTGGCACAGATGGTAGTGCCATGTCGGAGTCACCTAGTGCAG”, the binding signal is 31700 fluorescence intensity (a.u.).

Take “GCTGACGTAGATAATCTTATGCTTTCAAATTTTACGATAGCGGAGTCACCTAGTGCAG”: the binding signal was 5670 fluorescence intensity (a.u.).

Consider “GCTAATACTTAATTAATCACGCGCTAATAGACCGCTCCGTCGGAGTCACCTAGTGCAG”, for which the binding signal was 24500 fluorescence intensity (a.u.).

Turning to “CGATGATTGTAATCTCATTGAACAGATGATCCTTCAGGATCGGAGTCACCTAGTGCAG”, the binding signal is 52400 fluorescence intensity (a.u.).

As to “ATCTGATTTGATTTGATTTCGTACACCAGTAGCTTCAACCCGGAGTCACCTAGTGCAG”, the binding signal is 59800 fluorescence intensity (a.u.).

In the case of “TAATCTGTGATGATGGATTCTCGTTAAGCATATGTTCTTTCGGAGTCACCTAGTGCAG”, the binding signal is 5830 fluorescence intensity (a.u.).

For the sequence “AAAACAGAAAATAGCCAGTCAACCAAACAGTTGTCTTGACCGGAGTCACCTAGTGCAG”, the binding signal was 6230 fluorescence intensity (a.u.).

Consider “TAGATTGGCTATAGATGAATTGGAGCTAGTAGTTGGCTATCGGAGTCACCTAGTGCAG”, for which the binding signal is 25400 fluorescence intensity (a.u.).

For the sequence “GTAAATTGATTTGTATATGGCCATTTCCAACCCAAAACACCGGAGTCACCTAGTGCAG”, the binding signal was 56300 fluorescence intensity (a.u.).

In the case of “AAACTGTTTTAATAATAGATAGATAGATAGATAGATAGATCGGAGTCACCTAGTGCAG”, the binding signal was 18200 fluorescence intensity (a.u.).

Take “CCACCTGTGATTGAAAACAATTACTTTTGAACATGCGCAGCGGAGTCACCTAGTGCAG”: the binding signal is 55200 fluorescence intensity (a.u.).

With “ATATAATAGCTAATCAAACACTAGTCCGAAGACGTAGTATCGGAGTCACCTAGTGCAG”, the binding signal is 21700 fluorescence intensity (a.u.).

Consider “TCATCAGTTAATTAATACATGCATATTATATTATATAGGGCGGAGTCACCTAGTGCAG”, for which the binding signal was 20200 fluorescence intensity (a.u.).

Take “AATAAATTGTATTAATAACAAATTAGTCTATTCTATTAAACGGAGTCACCTAGTGCAG”: the binding signal is 24100 fluorescence intensity (a.u.).

Take “TGCACCAATTTGATTGATACCAATTTGCTTTAATTTCGTCCGGAGTCACCTAGTGCAG”: the binding signal was 57200 fluorescence intensity (a.u.).

Take “TTACAGATTGGCCCCTGTATTTCTCTCTCTCGTCTCTCCTCGGAGTCACCTAGTGCAG”: the binding signal was 24800 fluorescence intensity (a.u.).

Turning to “GAGTTTAATTAATTAATTTCTTAAAATTGATGTCATCACACGGAGTCACCTAGTGCAG”, the binding signal is 54800 fluorescence intensity (a.u.).

For the sequence “ATCGAATTGAGGGAGATAAATTGATCTTGTTTTAATAATTCGGAGTCACCTAGTGCAG”, the binding signal was 3450 fluorescence intensity (a.u.).

“CAAATATATTATAAAATTGCATTTAATAAAACTTATTTGGCGGAGTCACCTAGTGCAG”: the binding signal was 3450 fluorescence intensity (a.u.).

In the case of “CCAAAATTTGATAGAATCTATTCCGAAGCGTCCAATGTTTCGGAGTCACCTAGTGCAG”, the binding signal was 33400 fluorescence intensity (a.u.).

In the case of “TAGATGAAATGGGTTGGGTTGATTTGGGTTGAAATATGATCGGAGTCACCTAGTGCAG”, the binding signal is 6400 fluorescence intensity (a.u.).

Turning to “GTTGAATGTTTTGTATGATTTGAACCTGAAAACTGCATGACGGAGTCACCTAGTGCAG”, the binding signal was 7380 fluorescence intensity (a.u.).

On to “AGATGCTGATTGGTTGCGAACTATCTGTTCAATTTGCATCCGGAGTCACCTAGTGCAG”, for which the binding signal was 46300 fluorescence intensity (a.u.).

For the sequence “CATTTAATTCATTGTTATATATATATATATATAGACACACCGGAGTCACCTAGTGCAG”, the binding signal was 3920 fluorescence intensity (a.u.).

“AAGATTGGGCTGTTCATTAATCAAATTATTCTATGTGTCTCGGAGTCACCTAGTGCAG”: the binding signal was 11900 fluorescence intensity (a.u.).

As to “GATTAGATTGATCATTGATCGATCAGTGCCATTAATTGAGCGGAGTCACCTAGTGCAG”, the binding signal was 30900 fluorescence intensity (a.u.).

With “ACATGACTAATCTTATTGACTTAAGAGCTGATTAGGATACCGGAGTCACCTAGTGCAG”, the binding signal is 20200 fluorescence intensity (a.u.).
